Shown are actives, neighbours in structure and some others; about 12% of the full set was active somewhere.
Pf growth 96h: P. falciparum growth inhibition at 96 hour, primary screen for plastid delayed-death inhibitors. P. falciparum luciferase reporter growth, 96 h. Potency, µM (highest dose often 28.7 µM), for inactives: top-dose activity change, negative = inhibition, usual class: inhibitors. 320,000 compounds, 6.9% hits. AID 504834; note: % is set by controls: 0 for no effect and ±100 for the full control effect
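Readout is luminescence from an integrated firefly luciferase in P. falciparum. Red cells, 2% hematocrit and 0.05% parasitemia final, were cultured with compound through two parasite generations (96 hours) at 37 C, 5% CO2.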
Sm TGR inh: inhibitors of Schistosoma mansoni thioredoxin glutathione reductase. Potency, µM (highest dose often 114 µM), for inactives: at the top dose activity change, negative = inhibition, usual class: inhibitors. AID 485364. 360,000 compounds, 3% hits. purified TGR, DTNB reduction, TNB absorbance 405 nm; note: % is set by controls: 0 for no effect and ±100 for the full control effect; nearly all actives have a fitted effect of over 60% in size
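Kinetic colorimetric format: TGR-catalysed, NADPH-driven DTNB reduction monitored via TNB absorbance. Enzyme dispensed at 20 nM; compound exposure 15 min at room temperature before reaction start.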
AmpC inh no detg: blocks E. coli AmpC beta-lactamase in detergent-free assay; AmpC nitrocefin hydrolysis, absorbance 480 nm, 0.0001% Triton; Potency, µM (highest dose often 57.1 µM), without a hit: top-dose activity change, negative = inhibition, most hits filed as inhibitors; 330,000 compounds, 0.52% hits; P00811; AID 485341;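 note: plate controls were no compound for no effect and no enzyme for full effect; nearly all actives have a fitted effect of over 20% in size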
Target sequence (P00811 whole entry, looked up): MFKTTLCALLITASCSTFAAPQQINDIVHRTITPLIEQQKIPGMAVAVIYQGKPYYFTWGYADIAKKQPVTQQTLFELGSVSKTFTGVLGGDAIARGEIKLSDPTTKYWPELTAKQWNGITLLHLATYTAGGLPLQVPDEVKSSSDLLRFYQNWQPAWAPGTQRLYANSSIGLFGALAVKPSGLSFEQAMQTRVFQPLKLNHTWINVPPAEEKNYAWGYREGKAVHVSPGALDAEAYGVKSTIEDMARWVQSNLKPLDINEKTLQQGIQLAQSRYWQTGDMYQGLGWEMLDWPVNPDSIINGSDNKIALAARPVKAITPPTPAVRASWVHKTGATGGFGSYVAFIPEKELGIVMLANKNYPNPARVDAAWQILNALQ
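20 mM phosphate pH 7.0 + 0.01% (detergent screen) or 0.0001% Triton X-100; 5.3 nM AmpC reagent; cpd preinc 15 min RT; nitrocefin (800 uM stock) to start; A480 q20 s × 4 min; Activity was normalised to no-enzyme and no-compound control wells.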
SARS PLP yeast: blocks SARS-CoV papain-like protease in a yeast assay; AID 485353; Potency, µM (titrated, usually from 32.9 µM), for inactives: top-dose activity, positive = growth rescue, most hits filed as activators; S. cerevisiae expressing SARS-CoV PLpro, growth rescue; 330,000 compounds, 0.19% hits; calls by dose curve; note: 0% is about no effect; nearly all actives have a fitted effect of over 55% in size
Pf growth 48h: inhibits P. falciparum growth in the first generation, 48 h | P. falciparum luciferase growth in erythrocytes, 48 h | Potency, µM (series often up to 28.7 µM), for the others: at the top dose activity change, negative = inhibition, hits mostly inhibitors | 310,000 compounds, 5.9% hits; note: % is set by controls: 0 for no effect and ±100 for the full control effect
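Firefly luciferase activity from engineered P. falciparum reports growth; inhibitors lower the luminescent signal. Cultures contained 2% hematocrit erythrocytes at 0.1% final parasitemia.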
AmpC detergent: inhibitors of E. coli AmpC beta-lactamase with detergent; AmpC hydrolysis of nitrocefin, absorbance 480 nm, 0.01% Triton; AID 485294; Potency, µM (series often up to 114 µM), for the others: at the top dose activity change, negative = inhibition, actives largely listed as inhibitors; 370,000 compounds, 0.041% hits;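 note: 0% = no-compound wells and -100% = no-enzyme wells; nearly all actives have a fitted effect of over 25% in size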
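20 mM phosphate pH 7.0 + 0.01% (detergent screen) or 0.0001% Triton X-100; 5.3 nM AmpC reagent; cpd preinc 15 min RT; nitrocefin (800 uM stock) to start; A480 q20 s × 4 min; Activity was normalised to no-enzyme and no-compound control wells.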
* = called active by the depositor; u = inconclusive; x = no result shown; [ ] = remark or other dose. Unless noted, calls come from the whole dose curve; as a rule, active = well fitted curve in the direction sought with a large enough effect; inconclusive = small, poorly fitted or top-dose-only effect, or another doubt; inactive = no such curve, though single readings can be large; an effect the other way counts as inactive or inconclusive. Potency is the fitted concentration of half-maximal effect.

SMILES	Pf growth 96h	Sm TGR inh	AmpC inh no detg	SARS PLP yeast	Pf growth 48h	AmpC detergent
COC(=O)C1=C(c2ccc(F)cc2OCc2ccccc2)C[C@@H]2CC[C@H]1N2C(=O)NC1CCCCC1	14.7µM*	1.8%	1.0%	-2.6%	u	5.6%
CCOc1ccc(CNc2ccc(N3CCCC3)cc2)cc1	-28.5%	u	-8.6%	-5.7%	1.85µM*	0.6%
O=C(Nc1ccccc1)c1ccccc1NC(=O)C1CCCCC1	75.7%	3.6%	-33.8%	-6.0%	-24.5%	-1.4%
N#CCn1c(CCl)nc2ccccc2c1=O	11.7%	28.2µM*	-28.3%	-2.7%	-11.9%	1.8%
COc1ccc(CNC(=O)CC2N=C3c4ccccc4N=C(SCC(=O)Nc4ccc(C(C)C)cc4)N3C2=O)cc1 (configuration not stated)	x	6.5%	x	x	x	8.4%
CC1CCN(CC#CCOc2ccc(Cl)cc2)CC1	u	u	-1.5%	-2.9%	-3.8%	-18.9%
CC(C)(C)n1nc2c(c1NC(=O)c1ccc([N+](=O)[O-])cc1)CS(=O)(=O)C2	8.28µM*	27.8%	-5.6%	-0.7%	25.0%	-1.0%
O=C1CC(c2ccccc2Cl)c2c(sc3c(=O)[nH]c(CCl)nc23)N1 (configuration not stated)	u	25.1µM*	-52.2%	-0.9%	-17.4%	-3.1%
COC(=O)c1ccc(NC(=S)Nc2ccc3ccccc3c2)cc1	-10.4%	-32.2%	0.251µM*	-9.8%	12.5%	-1.0%
CCCCNC(=O)c1sc2ncnc(N3CCc4ccccc4C3)c2c1C	14.7µM*	14.7%	-1.0%	-10.3%	u	u
CC(C)c1ccc(S(=O)(=O)Nc2cc3c(cc2NCc2ccccc2)n(C)c(=O)n3C)cc1	x	-0.8%	x	x	x	-8.9%
Cc1ccc(N2CCN(C(=O)c3cn(C)c4ccc(S(=O)(=O)N5CCCC5)cc4c3=O)CC2C)cc1 (configuration not stated)	x	3.1%	x	x	x	-0.7%
COc1ccc(N2C(=O)CCC(C(=O)N3CCCCCC3)C2c2ccc(OC)c(OC)c2)cc1 (configuration not stated)	-7.1%	-0.4%	28.3%	2.6%	20.6%	2.6%
CCCSc1oc(-c2ccco2)nc1S(=O)(=O)c1ccc(Br)cc1	x	-35.9%	x	x	x	8.1%
CCN(CCCNC(=O)CC(C(=O)N1CCc2ccccc21)n1ccnc1)c1cccc(C)c1 (configuration not stated)	u	-6.9%	139.1%	-3.5%	10.4µM*	-5.4%
COc1cccc(N2CCN(C(=O)CN3CCSc4ccc(S(=O)(=O)N(C)C)cc43)CC2)c1	x	0.4%	x	x	x	-5.7%
CC(=O)NC(=O)NC1OC(=O)C(Cl)=C1Cl (configuration not stated)	33.8%	3.55µM*	-8.9%	7.5%	u	u
COc1ccccc1C(=O)NC(=O)COC(=O)C1CC2CCCC(C1)C2=O (configuration not stated)	-21.0%	-5.7%	11.6%	-4.5%	4.2%	-13.6%
COC(=O)c1c(NC(NC(=O)CC(C)C)C(Cl)(Cl)Cl)sc2c1CCC2 (configuration not stated)	11.7µM*	-0.1%	-12.4%	-79.3%	u	-1.0%
O=C([O-])c1ccc(-[n+]2c(-c3ccccc3)cc(-c3ccccc3)cc2-c2ccccc2)cc1	u	-5.5%	-18.9%	-0.3%	u	u
Cc1ccc(NC(=O)CN(C)C(=O)c2ccc(NS(=O)(=O)c3cccc([N+](=O)[O-])c3)cc2)cc1	x	x	-27.3%	2.4%	x	x
O=C(c1cnn2c(C(F)(F)F)cc(-c3cccs3)nc12)N1CCN(C(c2ccccc2)c2ccccc2)CC1	u	-13.4%	-14.1%	1.9%	0.928µM*	-6.9%
O=C(CC1C(=O)NCCN1Cc1ccccc1C(F)(F)F)NC1CCCCC1 (configuration not stated)	10.1%	39.8µM*	60.2%	2.2%	5.2%	-12.6%
CCOC(=O)C1CCCN(S(=O)(=O)c2ccc3c(c2)CCN3C(=O)CC)C1 (configuration not stated)	x	-3.2%	x	x	x	15.5%
CCC(=O)N1c2ccccc2CC1C(=O)NCCc1cc(OC)c(OC)c(OC)c1 (configuration not stated)	x	-8.4%	x	x	x	u
SMILES	Pf growth 96h	Sm TGR inh	AmpC inh no detg	SARS PLP yeast	Pf growth 48h	AmpC detergent
Cc1cccc2c1=NC(=O)/C(=C/c1c(O)[nH]c(=O)[nH]c1=O)C=2	u	35.5µM*	-1.3%	11.0%	15.4%	-14.2%
CCCCNC(=O)CCn1nc(-c2ccccc2)ccc1=O	u	12.2%	-8.6%	7.3%	17.4%	-4.3%
COC(=O)C1=C(c2ccc(F)cc2OCc2ccccc2)C[C@@H]2CC[C@H]1N2C	u	-4.0%	33.3%	-2.3%	u	-4.5%
O=C(N/N=C/c1cn(-c2ccccc2)nc1-c1cc2ccccc2o1)c1c[nH]c2ccccc12	u	x	-32.7%	-0.9%	3.29µM*	-0.9%
CCOc1ccc(NC(=O)CC2C(=O)N(c3cccc(C)c3)C(=O)N2Cc2cccs2)cc1 (configuration not stated)	x	3.5%	x	x	x	6.0%
CCOc1ccc(NC(=O)c2c(NCc3sccc3C)sc3c2CCCCC3)cc1	x	7.94µM*	x	x	x	2.1%
CCOc1ccccc1N1CCN(Cc2cnc(-c3ccccc3)[nH]2)CC1	9.28µM*	0.4%	-9.1%	3.8%	13.1µM*	2.4%
O=C1CC(c2ccccc2)Sc2ccccc2N1Cc1ccc(F)cc1 (configuration not stated)	x	6.0%	x	x	x	1.0%
CCOc1ccc(N2C(=O)CC(N(Cc3ccco3)C(=O)CC)C2=O)cc1 (configuration not stated)	u	x	-0.1%	-0.9%	-1.7%	-4.8%
COc1ccccc1NS(=O)(=O)c1ccc2oc(SCc3ccc(C#N)cc3)nc2c1	9.28µM*	9.2%	-12.8%	7.9%	-23.7%	-7.6%
COc1ccc(S(=O)(=O)NCCCN2CCCC2=O)c(OC)c1	-1.7%	0.0%	1.0%	20.2%	7.8%	3.4%
CCCCOc1ncnc2c1[nH]c1ccc(OCC)cc12	4.5%	7.3%	-21.2%	17.9%	32.2%	u
CC(C)c1ccccc1NC(=O)c1ccccc1NC(=O)C1CCCCC1	186.8%	-4.4%	-7.0%	4.5%	11.7µM*	1.4%
CC1(C)CC(=O)C=C(/C=C/c2ccccc2)C1	2.08µM*	-30.7%	-1.9%	-1.6%	u	-0.6%
COc1cccc(CNC(=O)Cn2cc3c(n2)-c2c(oc(C(=O)N4CCOCC4)c2C)CC3)c1	x	4.0%	x	x	x	-11.5%

Screens: PubChem, National Center for Advancing Translational Sciences (NCATS)
